Test results from PubChem BioAssay AID1159580 (chemical genetic matrix, 2015).
Several values for one entry are separate records, joined by “and”; a condition that tells them apart may be missing. Equal entries are not always repeated. In all, about 5,500 compounds went through this assay and about 2,000 (36%) were called active. Roughly 18% stayed inconclusive and do not appear here. No stated cut-off is given here; in the data, active means normalized growth mostly below about 0.91 (no sharp cut-off); inconclusive means no clear call, values can overlap the other calls; inactive means mostly above about 0.92. The list shows a part of the results.

Experiment: chemical genetic growth profiling, strain panel (AID 1159580);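 further: tested at 20 µM; growth read once vehicle control cultures reached saturation at 30 °C; 1 = growth at the plate median or of vehicle wells; lower values mean less growth of the strain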
Details: S. cerevisiae deletion strains, growth OD

Measured: normalized growth

O=C1c2c(O)cccc2Cc2cccc(O)c21
inactive: locus YAL013W, strain DEP1, hits give low values 1.04 | locus YAL021C, strain ccr4, hits give low values 0.958 | locus YAL026C, strain drs2, hits give low values 0.988 | locus YAL030W, strain snc1, hits give low values 0.986 | locus YBL061C, strain skt5, hits give low values 1 | locus YBR009C, strain hhf1, hits give low values 0.997 | locus YBR021W, strain FUR4, hits give low values 1 | locus YBR023C, strain chs3, hits give low values 0.988 | locus YBR171W, strain sec66, hits give low values 0.975 | locus YBR229C, strain ROT2, hits give low values 0.998 | locus YBR231C, strain swc5, hits give low values 0.981 | locus YBR279W, strain paf1, hits give low values 0.966 | locus YCL011C, strain gbp2, hits give low values 0.973 | locus YCL016C, strain dcc1, hits give low values 1.03 | locus YCL029C, strain bik1, hits give low values 0.992 | locus YCL061C, strain MRC1, hits give low values 0.978 | locus YCL069W, strain vba3, hits give low values 1.01 | locus YCR088W, strain abp1, hits give low values 1.01 | locus YDL005C, strain med2, hits give low values 0.978 | locus YDL035C, strain GPR1, hits give low values 1.02 | locus YDL040C, strain nat1, hits give low values 0.999 | locus YDL074C, strain BRE1, hits give low values 1.04 | locus YDL101C, strain DUN1, hits give low values 1.01 | locus YDL134C, strain PPH21, hits give low values 1.02 | locus YDL185W, strain tfp1, hits give low values 0.999 | locus YDL192W, strain arf1, hits give low values 0.994 | locus YDR001C, strain nth1, hits give low values 0.988 | locus YDR069C, strain doa4, hits give low values 0.946 | locus YDR101C, strain arx1, hits give low values 0.99 | locus YDR137W, strain rgp1, hits give low values 0.848 | locus YDR159W, strain sac3, hits give low values 0.982 | locus YDR162C, strain NBP2, hits give low values 1.03 | locus YDR195W, strain ref2 1.11 | locus YDR297W, strain sur2, hits give low values 1.01 | locus YDR318W, strain mcm21, hits give low values 0.994 | locus YDR334W, strain swr1, hits give low values 0.936 | locus YDR335W, strain msn5, hits give low values 0.999 | locus YDR388W, hits give low values 0.992 | locus YDR392W, strain spt3, hits give low values 0.986 | locus YDR502C, strain sam2, hits give low values 1.01 | locus YEL003W, strain gim4, hits give low values 1.03 | locus YEL037C, strain rad23, hits give low values 1 | locus YEL061C, strain CIN8 (second series), hits give low values 0.986 | locus YEL061C, strain CIN8, hits give low values 1 | locus YER015W, strain faa2, hits give low values 1.01 | locus YER016W, strain bim1, hits give low values 1.01 | locus YER110C, hits give low values 0.997 | locus YER111C, strain swi4, hits give low values 1.01 | locus YER155C, strain BEM2 (second series), hits give low values 0.957 | locus YER155C, strain BEM2, hits give low values 0.997 | locus YER167W, strain BCK2, hits give low values 1 | locus YFR010W, strain ubp6, hits give low values 0.957 | locus YGL078C, strain dbp3, hits give low values 0.992 | locus YGL086W, strain mad1, hits give low values 1 | locus YGL167C, strain pmr1, hits give low values 0.962 | locus YGL173C, strain kem1, hits give low values 0.996 | locus YGL227W, strain vid30, hits give low values 0.976 | locus YGL240W, strain doc1, hits give low values 0.985 | locus YGL248W, strain PDE1, hits give low values 1.02 | locus YGL253W, strain hxk2, hits give low values 0.963 | locus YGR078C, strain PAC10, hits give low values 1.03 | locus YGR135W, strain pre9, hits give low values 0.999 | locus YGR252W, strain gcn5, hits give low values 1.02 | locus YHR013C, strain ard1, hits give low values 1 | locus YHR027C, strain rpn1, hits give low values 0.976 | locus YHR030C, strain SLT2, hits give low values 1.01 and 1.06 | locus YHR079C, strain IRE1 (second series), hits give low values 0.994 | locus YHR079C, strain IRE1, hits give low values 1.08 | locus YHR094C, strain hxt1, hits give low values 0.993 | locus YHR129C, strain ARP1, hits give low values 1.01 | locus YHR142W, strain chs7, hits give low values 1.02 | locus YHR200W, strain rpn10, hits give low values 1 | locus YIL066C, strain RNR3, hits give low values 1.02 | locus YIL073C, strain SPO22, hits give low values 1.03 | locus YIL125W, strain kgd1, hits give low values 1 | locus YIR030C, strain dcg1, hits give low values 0.992 | locus YJL092W, strain hpr5, hits give low values 1.01 | locus YJL095W, strain BCK1 (second series), hits give low values 0.967 | locus YJL095W, strain BCK1, hits give low values 1.05 and 1.06 | locus YJL115W, strain asf1, hits give low values 0.982 | locus YJL129C, strain trk1, hits give low values 1.05 | locus YJL134W, strain LCB3, hits give low values 1.01 | locus YJL154C, strain vps35, hits give low values 0.988 | locus YJL164C, strain tpk1, hits give low values 1.02 | locus YJL166W, strain qcr8, hits give low values 0.984 | locus YJL168C, strain set2, hits give low values 0.99 | locus YJL187C, strain SWE1 (second series), hits give low values 1.02 | locus YJL187C, strain SWE1, hits give low values 1 | locus YJR043C, strain POL32, hits give low values 1.06 | locus YJR066W, strain TOR1, hits give low values 0.994 | locus YJR075W, strain HOC1, hits give low values 1.03 | locus YKL009W, strain mrt4, hits give low values 1.01 | locus YKL068W, hits give low values 0.99 | locus YKL085W, strain MDH1 (second series), hits give low values 0.994 | locus YKL085W, strain MDH1, hits give low values 0.994 | locus YKL160W, strain elf1, hits give low values 1 | locus YKR001C, strain vps1, hits give low values 1.01 | locus YKR026C, strain gcn3, hits give low values 0.991 | locus YKR091W, strain srl3, hits give low values 0.985 | locus YLL001W, strain dnm1, hits give low values 1 | locus YLL026W, hits give low values 1 | locus YLL041C, strain sdh2, hits give low values 0.997 | locus YLR027C, strain aat2, hits give low values 1.03 | locus YLR039C, strain RIC1, hits give low values 1.24 | locus YLR058C, strain SHM2, hits give low values 1.01 | locus YLR102C, strain apc9, hits give low values 0.995 | locus YLR113W, strain HOG1, hits give low values 1.13 | locus YLR221C, strain rsa3, hits give low values 0.985 | locus YLR258W, strain gsy2, hits give low values 0.976 | locus YLR262C, strain YPT6 (second series), hits give low values 0.862 | locus YLR262C, strain YPT6, hits give low values 1.28 | locus YLR268W, strain sec22, hits give low values 1.02 | locus YLR320W, strain mms22, hits give low values 0.996 | locus YLR330W, strain CHS5, hits give low values 1 | locus YLR342W, strain FKS1 (second series), hits give low values 1.01 | locus YLR342W, strain FKS1, hits give low values 0.996 | locus YLR357W, strain rsc2, hits give low values 0.921 | locus YLR370C, strain arc18, hits give low values 0.985 | locus YLR371W, strain rom2, hits give low values 1 | locus YLR384C, strain iki3, hits give low values 0.974 | locus YLR418C, strain cdc73, hits give low values 1.11 | locus YML016C, strain PPZ1, hits give low values 1 | locus YML032C, strain rad52, hits give low values 0.996 | locus YML120C, strain ndi1, hits give low values 1.02 | locus YML124C, strain tub3, hits give low values 0.988 | locus YMR058W, strain fet3, hits give low values 0.999 | locus YMR078C, strain ctf18, hits give low values 0.999 | locus YMR125W, strain sto1, hits give low values 0.988 | locus YMR129W, hits give low values 0.995 | locus YMR205C, strain PFK2, hits give low values 1.03 | locus YMR223W, strain ubp8, hits give low values 1 | locus YMR231W, strain pep5, hits give low values 0.976 | locus YMR263W, strain SAP30, hits give low values 1.02 | locus YMR307W, strain GAS1, hits give low values 0.997 | locus YNL067W, strain RPL9B, hits give low values 1.04 | locus YNL071W, strain lat1, hits give low values 1.02 | locus YNL183C, strain NPR1, hits give low values 1 | locus YNL209W, strain ssb2, hits give low values 1 | locus YNL233W, strain BNI4, hits give low values 1.05 | locus YNL248C, strain rpa49, hits give low values 0.906 | locus YNL250W, strain rad50, hits give low values 0.99 | locus YNL271C, strain bni1, hits give low values 0.989 | locus YNL298W, strain CLA4, hits give low values 0.985 | locus YNL307C, strain MCK1, hits give low values 1.01 | locus YNL322C, strain KRE1 (second series), hits give low values 0.988 | locus YNL322C, strain KRE1, hits give low values 1 | locus YNR049C, strain mso1, hits give low values 1.01 | locus YNR052C, strain pop2, hits give low values 0.993 | locus YOL012C, strain htz1 0.791 | locus YOL147C, strain pex11, hits give low values 0.997 | locus YOR001W, strain rrp6, hits give low values 0.979 | locus YOR061W, strain CKA2, hits give low values 1.01 | locus YOR069W, strain VPS5, hits give low values 1.01 | locus YOR070C, strain gyp1, hits give low values 1.03 | locus YOR080W, strain dia2, hits give low values 1 | locus YOR083W, strain WHI5, hits give low values 0.954 | locus YOR106W, strain vam3, hits give low values 0.898 | locus YOR136W, strain idh2, hits give low values 0.993 | locus YOR144C, strain elg1, hits give low values 0.996 | locus YOR184W, strain ser1, hits give low values 1.02 | locus YOR231W, strain MKK1, hits give low values 1.07 | locus YOR265W, strain rbl2, hits give low values 0.996 | locus YOR290C, strain snf2, hits give low values 1.02 | locus YOR316C, strain cot1, hits give low values 0.997 | locus YPL078C, strain atp4, hits give low values 1.01 | locus YPL106C, strain sse1, hits give low values 0.919 | locus YPL240C, strain hsp82, hits give low values 0.991 | locus YPL256C, strain CLN2, hits give low values 1.17 | locus YPR119W, strain clb2, hits give low values 0.988 | locus YPR141C, strain kar3, hits give low values 0.993 | locus YPR163C, strain tif3, hits give low values 0.997 | locus YPR167C, strain met16, hits give low values 1 | strain wtn01, hits give low values 0.999
active: locus YOR270C, strain vph1, hits give low values 0.755 | locus YPL051W, strain arl3, hits give low values 0.914
